This note sets out measurements from paper PMC9838217, “Structure of SALL4 zinc finger domain reveals link between AT-rich DNA binding and Okihiro syndrome”.

Common to all, as to test: HT-SELEX; high values mean tight binding
Details in all cases: protein: recombinant; vector His6-GST; dsDNA, one strand shown

Test [1] deals with T1, SALL4 ZFC4 R900W (HT-SELEX) (Mus musculus, UniProt Q8BX22 870-940, R900W).
T1 sequence: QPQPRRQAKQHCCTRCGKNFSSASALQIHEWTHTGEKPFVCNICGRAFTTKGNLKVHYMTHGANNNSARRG
Put shortly: (§1)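 Purified recombinant mouse SALL4 zinc finger cluster 4 (residues 870–940, 1 µg) was incubated with library DNA (1.5 µg first cycle, 200 ng later) in 100 µl of 10 mM Tris–HCl pH 7.5, 50 mM NaCl, poly(dI-dC) and DTT for 10 min at room temperature, with Ni2+ bead capture and reselection for up to 6 cycles in triplicate. MiSeq reads were scanned for 6-mers. Binding signal is each canonical k-mer's read fraction as fold change relative to the initial random library.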

The target of test [2] is T2, SALL4 ZFC4 G921D (HT-SELEX) (Mus musculus, UniProt Q8BX22 870-940, G921D).
T2 sequence: T1 sequence with W31R, G52D
In short, it runs like this:
as §1

Another test addresses T3, SALL4 ZFC4 WT (HT-SELEX) (Mus musculus, UniProt Q8BX22 870-940).
T3 sequence: T1 sequence with W31R
Put shortly:
as §1

Where a chain is given by its changes, count along the chain named.

With CAACGC, the binding signal in test [1] was 0.263 ± 0.00747 fold-change vs cycle 0; in test [2] it was 0.409 ± 0.0649 fold-change vs cycle 0.
Take ATACCA: the binding signal with SALL4 ZFC4 WT (HT-SELEX) was determined as 1.39 ± 0.0502 fold-change vs cycle 0; in test [2], 1.35 ± 0.0639 fold-change vs cycle 0.
Consider CCGCTA, for which the binding signal in test [1] was determined as 0.299 ± 0.0278 fold-change vs cycle 0; in test [2], 0.434 ± 0.0518 fold-change vs cycle 0.
Turning to ATTTGG, the binding signal came out at 1.02 ± 0.0576 fold-change vs cycle 0 with SALL4 ZFC4 WT (HT-SELEX) and 1.1 ± 0.038 fold-change vs cycle 0 in test [2].
With CCGGAC, the values for the binding signal in test [1] and in test [2] were 0.195 ± 0.02 fold-change vs cycle 0 and 0.305 ± 0.0661 fold-change vs cycle 0, respectively.
The matching figures for GCAGCA: 0.247 ± 0.0238 fold-change vs cycle 0 and 0.368 ± 0.0645 fold-change vs cycle 0.
On to ATCCTG, for which the binding signal came to 0.879 ± 0.0324 fold-change vs cycle 0 with SALL4 ZFC4 WT (HT-SELEX) and 1.02 ± 0.0414 fold-change vs cycle 0 in test [2].
For CTCAAA, in that order: 1.09 ± 0.0723 fold-change vs cycle 0 and 1.2 ± 0.0463 fold-change vs cycle 0.
Turning to AGCCAC, the binding signal stood at 0.315 ± 0.0294 fold-change vs cycle 0 in test [1] and 0.473 ± 0.0855 fold-change vs cycle 0 in test [2].
For the sequence CCAGGG, the binding signal is 0.305 ± 0.0286 fold-change vs cycle 0 in test [1] and 0.408 ± 0.0718 fold-change vs cycle 0 in test [2].
The matching figures for GCGCTA: 0.156 ± 0.0119 fold-change vs cycle 0 and 0.291 ± 0.093 fold-change vs cycle 0.
For the sequence GGGACC, the binding signal in test [1] was determined as 0.257 ± 0.0113 fold-change vs cycle 0; in test [2], 0.386 ± 0.0917 fold-change vs cycle 0.
Consider TCGTAA, for which the binding signal in test [1] turned out to be 1.29 ± 0.0564 fold-change vs cycle 0; in test [2], 1.25 ± 0.113 fold-change vs cycle 0.
The matching figures for CGTGGC: 0.125 ± 0.0124 fold-change vs cycle 0 and 0.24 ± 0.0653 fold-change vs cycle 0.
AGCGTG: the binding signal in test [1] came to 0.35 ± 0.0043 fold-change vs cycle 0; in test [2], 0.476 ± 0.0501 fold-change vs cycle 0.
For CCACGG, in that order: 0.219 ± 0.0185 fold-change vs cycle 0 and 0.334 ± 0.0695 fold-change vs cycle 0.
The matching figures for CTCGGC: 0.127 ± 0.0136 fold-change vs cycle 0 and 0.231 ± 0.0599 fold-change vs cycle 0.
For CGCAAG, in that order: 0.289 ± 0.0102 fold-change vs cycle 0 and 0.411 ± 0.0549 fold-change vs cycle 0.
GTCGGA: the binding signal worked out at 0.35 ± 0.00494 fold-change vs cycle 0 in test [1] and 0.501 ± 0.0597 fold-change vs cycle 0 in test [2].
The matching figures for AGGCCA: 0.313 ± 0.0175 fold-change vs cycle 0 and 0.446 ± 0.0657 fold-change vs cycle 0.
As to CCGCCA, the binding signal in test [1] came to 0.105 ± 0.00392 fold-change vs cycle 0; in test [2], 0.218 ± 0.0543 fold-change vs cycle 0.
For the sequence CCCCGC, the binding signal in test [1] came out at 0.0783 ± 0.012 fold-change vs cycle 0; in test [2], 0.179 ± 0.0709 fold-change vs cycle 0.
For ACTGGC, in that order: 0.318 ± 0.0103 fold-change vs cycle 0 and 0.448 ± 0.0505 fold-change vs cycle 0.
For CCCCCA, in that order: 0.312 ± 0.0194 fold-change vs cycle 0 and 0.423 ± 0.0709 fold-change vs cycle 0.
The matching figures for CTCGCC: 0.139 ± 0.00418 fold-change vs cycle 0 and 0.273 ± 0.0725 fold-change vs cycle 0.
As to GTCGAC, the binding signal in test [1] was determined as 0.301 ± 0.0134 fold-change vs cycle 0; in test [2], 0.452 ± 0.0612 fold-change vs cycle 0.
Take CCCCCG: the figures for the binding signal in test [1] and in test [2] were 0.133 ± 0.00946 fold-change vs cycle 0 and 0.239 ± 0.0586 fold-change vs cycle 0, respectively.
For CGCGAG, the binding signal in test [1] is 0.135 ± 0.0168 fold-change vs cycle 0; in test [2], 0.231 ± 0.0693 fold-change vs cycle 0.
For CGCGTA, in that order: 0.224 ± 0.0194 fold-change vs cycle 0 and 0.34 ± 0.0644 fold-change vs cycle 0.
For CCAGCA, in that order: 0.359 ± 0.0242 fold-change vs cycle 0 and 0.477 ± 0.0744 fold-change vs cycle 0.
For ACCCGC, in that order: 0.145 ± 0.00827 fold-change vs cycle 0 and 0.259 ± 0.0632 fold-change vs cycle 0.
As for ATGGCC, the binding signal in test [1] came out at 0.263 ± 0.0192 fold-change vs cycle 0; in test [2], 0.413 ± 0.0521 fold-change vs cycle 0.
For CTGCAC, in that order: 0.345 ± 0.044 fold-change vs cycle 0 and 0.47 ± 0.0692 fold-change vs cycle 0.
For GGGCAA, in that order: 0.299 ± 0.00241 fold-change vs cycle 0 and 0.434 ± 0.0775 fold-change vs cycle 0.
Regarding AGCGCA, the binding signal came out at 0.18 ± 0.00997 fold-change vs cycle 0 in test [1] and 0.305 ± 0.097 fold-change vs cycle 0 in test [2].
In the case of CCGGAG, the binding signal in test [1] is 0.255 ± 0.0305 fold-change vs cycle 0; in test [2], 0.352 ± 0.0596 fold-change vs cycle 0.
Regarding AGTGGC, the binding signal in test [1] came to 0.299 ± 0.0198 fold-change vs cycle 0; in test [2] it was 0.455 ± 0.0604 fold-change vs cycle 0.
As to AGCCGC, the figures for the binding signal in test [1] and in test [2] were 0.0699 ± 0.00939 fold-change vs cycle 0 and 0.174 ± 0.0601 fold-change vs cycle 0, respectively.
On to CGCCCG, for which the binding signal in test [1] was 0.0459 ± 0.011 fold-change vs cycle 0; in test [2] it was 0.128 ± 0.0586 fold-change vs cycle 0.
For GATGGC, in that order: 0.36 ± 0.0133 fold-change vs cycle 0 and 0.489 ± 0.0668 fold-change vs cycle 0.
Regarding GCGCCA, the binding signal in test [1] was determined as 0.0557 ± 0.0063 fold-change vs cycle 0; in test [2], 0.143 ± 0.0639 fold-change vs cycle 0.
For the sequence CGCGGC, the binding signal came out at 0.0238 ± 0.000376 fold-change vs cycle 0 in test [1] and 0.0986 ± 0.055 fold-change vs cycle 0 in test [2].
The matching figures for GCGGTA: 0.271 ± 0.0135 fold-change vs cycle 0 and 0.391 ± 0.0556 fold-change vs cycle 0.
For GGGCCA, the figures for the binding signal in test [1] and in test [2] were 0.129 ± 0.0234 fold-change vs cycle 0 and 0.254 ± 0.0851 fold-change vs cycle 0, respectively.
Regarding ACGACG, the binding signal came to 0.31 ± 0.0104 fold-change vs cycle 0 in test [1] and 0.425 ± 0.0391 fold-change vs cycle 0 in test [2].
For CGCCCA, in that order: 0.107 ± 0.00392 fold-change vs cycle 0 and 0.227 ± 0.0707 fold-change vs cycle 0.
For GTCCGA, in that order: 0.371 ± 0.00646 fold-change vs cycle 0 and 0.506 ± 0.055 fold-change vs cycle 0.
For ATGCCG, the binding signal in test [1] turned out to be 0.222 ± 0.0038 fold-change vs cycle 0; in test [2], 0.36 ± 0.0731 fold-change vs cycle 0.
